# Data as given in ChEMBL document CHEMBL1961873, “Compounds: GSK PKIS; Assays: Nanosyn kinase panel” (2012).
# Columns and labels:
# [1] = biological target: T1, Ephrin type-B receptor 2 (Homo sapiens) (UniProt P29323); details: at 1 µM
# T1 sequence (whole entry): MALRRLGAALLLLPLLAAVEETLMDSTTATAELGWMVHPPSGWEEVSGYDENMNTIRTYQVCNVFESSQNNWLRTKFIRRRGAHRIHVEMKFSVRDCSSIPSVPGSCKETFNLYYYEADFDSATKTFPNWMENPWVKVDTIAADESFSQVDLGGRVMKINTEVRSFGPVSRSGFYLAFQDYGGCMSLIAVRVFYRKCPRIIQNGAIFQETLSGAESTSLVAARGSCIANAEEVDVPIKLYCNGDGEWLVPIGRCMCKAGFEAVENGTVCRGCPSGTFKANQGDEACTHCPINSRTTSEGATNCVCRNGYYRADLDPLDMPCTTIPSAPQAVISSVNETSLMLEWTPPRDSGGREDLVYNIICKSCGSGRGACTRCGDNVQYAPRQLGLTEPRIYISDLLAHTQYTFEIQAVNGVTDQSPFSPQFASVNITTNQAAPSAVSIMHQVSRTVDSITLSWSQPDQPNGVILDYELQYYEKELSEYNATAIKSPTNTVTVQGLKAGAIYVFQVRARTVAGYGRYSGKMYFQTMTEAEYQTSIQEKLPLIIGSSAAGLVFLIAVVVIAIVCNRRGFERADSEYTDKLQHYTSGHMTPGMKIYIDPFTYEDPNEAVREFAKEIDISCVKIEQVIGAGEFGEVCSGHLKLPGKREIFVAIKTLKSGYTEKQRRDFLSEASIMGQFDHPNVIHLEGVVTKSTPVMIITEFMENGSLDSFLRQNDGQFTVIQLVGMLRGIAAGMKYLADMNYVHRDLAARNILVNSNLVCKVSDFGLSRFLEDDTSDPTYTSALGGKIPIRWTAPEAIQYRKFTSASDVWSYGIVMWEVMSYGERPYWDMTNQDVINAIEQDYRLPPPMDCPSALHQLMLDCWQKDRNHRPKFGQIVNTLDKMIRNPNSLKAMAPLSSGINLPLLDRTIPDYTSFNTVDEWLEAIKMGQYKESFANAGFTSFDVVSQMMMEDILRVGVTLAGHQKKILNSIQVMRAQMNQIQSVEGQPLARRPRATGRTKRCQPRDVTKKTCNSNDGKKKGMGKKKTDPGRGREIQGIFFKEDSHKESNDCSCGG
# [2] = biological target: T2, Ephrin type-B receptor 3 (Homo sapiens) (UniProt P54753); details: at 0.1 µM
# T2 sequence (whole entry): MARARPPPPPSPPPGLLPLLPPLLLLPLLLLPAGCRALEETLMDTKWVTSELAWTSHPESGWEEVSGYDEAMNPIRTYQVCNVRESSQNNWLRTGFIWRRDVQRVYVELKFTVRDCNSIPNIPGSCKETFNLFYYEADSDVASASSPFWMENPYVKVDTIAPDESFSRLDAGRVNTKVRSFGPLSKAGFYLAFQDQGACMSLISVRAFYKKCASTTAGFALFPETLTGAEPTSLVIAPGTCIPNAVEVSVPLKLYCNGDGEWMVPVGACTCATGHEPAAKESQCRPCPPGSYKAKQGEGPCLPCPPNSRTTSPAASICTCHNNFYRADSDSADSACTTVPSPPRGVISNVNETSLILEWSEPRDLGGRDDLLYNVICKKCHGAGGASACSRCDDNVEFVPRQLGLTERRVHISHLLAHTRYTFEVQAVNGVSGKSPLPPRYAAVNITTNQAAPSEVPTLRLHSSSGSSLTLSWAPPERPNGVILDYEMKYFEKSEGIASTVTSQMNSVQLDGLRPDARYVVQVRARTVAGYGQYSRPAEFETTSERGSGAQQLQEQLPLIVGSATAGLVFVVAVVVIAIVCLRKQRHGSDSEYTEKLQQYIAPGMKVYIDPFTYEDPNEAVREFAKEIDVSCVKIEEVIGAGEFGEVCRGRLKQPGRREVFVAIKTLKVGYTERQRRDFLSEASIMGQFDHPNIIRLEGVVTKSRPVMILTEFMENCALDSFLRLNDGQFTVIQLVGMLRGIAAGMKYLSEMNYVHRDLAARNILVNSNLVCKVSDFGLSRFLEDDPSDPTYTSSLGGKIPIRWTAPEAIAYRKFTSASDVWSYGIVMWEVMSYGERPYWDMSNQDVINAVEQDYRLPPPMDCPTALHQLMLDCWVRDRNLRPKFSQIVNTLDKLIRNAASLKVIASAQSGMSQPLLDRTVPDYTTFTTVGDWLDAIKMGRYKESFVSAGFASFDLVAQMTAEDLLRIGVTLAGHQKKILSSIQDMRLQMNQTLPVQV
# [3] = biological target: T2, Ephrin type-B receptor 3 (Homo sapiens); details: at 1 µM
# [4] = biological target: T3, Ephrin type-B receptor 4 (Homo sapiens) (UniProt P54760); details: at 0.1 µM
# T3 sequence (whole entry): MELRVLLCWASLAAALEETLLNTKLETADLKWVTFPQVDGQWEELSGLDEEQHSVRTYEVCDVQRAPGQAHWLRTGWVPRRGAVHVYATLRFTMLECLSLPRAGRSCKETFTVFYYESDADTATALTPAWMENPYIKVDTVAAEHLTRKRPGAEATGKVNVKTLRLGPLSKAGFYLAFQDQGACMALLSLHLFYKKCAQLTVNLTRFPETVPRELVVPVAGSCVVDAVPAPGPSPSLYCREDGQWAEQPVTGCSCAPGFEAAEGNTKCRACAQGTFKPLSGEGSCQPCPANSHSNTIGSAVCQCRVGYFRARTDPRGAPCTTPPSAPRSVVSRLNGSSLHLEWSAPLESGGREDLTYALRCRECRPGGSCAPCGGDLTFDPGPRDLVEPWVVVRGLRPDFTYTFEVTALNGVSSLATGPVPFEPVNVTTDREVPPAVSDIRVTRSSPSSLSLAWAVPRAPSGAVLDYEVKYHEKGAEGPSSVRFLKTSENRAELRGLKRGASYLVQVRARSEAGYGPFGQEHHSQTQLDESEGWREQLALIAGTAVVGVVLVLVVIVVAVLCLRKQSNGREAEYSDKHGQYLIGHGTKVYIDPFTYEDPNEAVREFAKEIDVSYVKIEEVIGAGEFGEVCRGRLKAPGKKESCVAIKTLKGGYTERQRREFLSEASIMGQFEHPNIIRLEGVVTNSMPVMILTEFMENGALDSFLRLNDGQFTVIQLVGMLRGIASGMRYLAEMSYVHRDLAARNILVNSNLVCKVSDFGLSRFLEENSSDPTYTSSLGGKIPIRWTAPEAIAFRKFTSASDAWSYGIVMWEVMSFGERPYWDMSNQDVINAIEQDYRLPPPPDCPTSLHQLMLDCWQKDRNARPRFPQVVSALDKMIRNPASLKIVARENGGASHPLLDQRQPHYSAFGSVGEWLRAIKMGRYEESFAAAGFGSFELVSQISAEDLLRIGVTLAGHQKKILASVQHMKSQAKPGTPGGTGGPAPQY
# [5] = biological target: T3, Ephrin type-B receptor 4 (Homo sapiens); details: at 1 µM
# [6] = biological target: Receptor tyrosine-protein kinase erbB-2 (Homo sapiens) (UniProt P04626); details: at 0.1 µM
# [7] = biological target: Receptor tyrosine-protein kinase erbB-2 (Homo sapiens) (UniProt P04626); details: at 1 µM
# [8] = biological target: Receptor tyrosine-protein kinase erbB-4 (Homo sapiens) (UniProt Q15303); details: at 0.1 µM
# Sequence of Receptor tyrosine-protein kinase erbB-4 (Homo sapiens) (Q15303 whole entry): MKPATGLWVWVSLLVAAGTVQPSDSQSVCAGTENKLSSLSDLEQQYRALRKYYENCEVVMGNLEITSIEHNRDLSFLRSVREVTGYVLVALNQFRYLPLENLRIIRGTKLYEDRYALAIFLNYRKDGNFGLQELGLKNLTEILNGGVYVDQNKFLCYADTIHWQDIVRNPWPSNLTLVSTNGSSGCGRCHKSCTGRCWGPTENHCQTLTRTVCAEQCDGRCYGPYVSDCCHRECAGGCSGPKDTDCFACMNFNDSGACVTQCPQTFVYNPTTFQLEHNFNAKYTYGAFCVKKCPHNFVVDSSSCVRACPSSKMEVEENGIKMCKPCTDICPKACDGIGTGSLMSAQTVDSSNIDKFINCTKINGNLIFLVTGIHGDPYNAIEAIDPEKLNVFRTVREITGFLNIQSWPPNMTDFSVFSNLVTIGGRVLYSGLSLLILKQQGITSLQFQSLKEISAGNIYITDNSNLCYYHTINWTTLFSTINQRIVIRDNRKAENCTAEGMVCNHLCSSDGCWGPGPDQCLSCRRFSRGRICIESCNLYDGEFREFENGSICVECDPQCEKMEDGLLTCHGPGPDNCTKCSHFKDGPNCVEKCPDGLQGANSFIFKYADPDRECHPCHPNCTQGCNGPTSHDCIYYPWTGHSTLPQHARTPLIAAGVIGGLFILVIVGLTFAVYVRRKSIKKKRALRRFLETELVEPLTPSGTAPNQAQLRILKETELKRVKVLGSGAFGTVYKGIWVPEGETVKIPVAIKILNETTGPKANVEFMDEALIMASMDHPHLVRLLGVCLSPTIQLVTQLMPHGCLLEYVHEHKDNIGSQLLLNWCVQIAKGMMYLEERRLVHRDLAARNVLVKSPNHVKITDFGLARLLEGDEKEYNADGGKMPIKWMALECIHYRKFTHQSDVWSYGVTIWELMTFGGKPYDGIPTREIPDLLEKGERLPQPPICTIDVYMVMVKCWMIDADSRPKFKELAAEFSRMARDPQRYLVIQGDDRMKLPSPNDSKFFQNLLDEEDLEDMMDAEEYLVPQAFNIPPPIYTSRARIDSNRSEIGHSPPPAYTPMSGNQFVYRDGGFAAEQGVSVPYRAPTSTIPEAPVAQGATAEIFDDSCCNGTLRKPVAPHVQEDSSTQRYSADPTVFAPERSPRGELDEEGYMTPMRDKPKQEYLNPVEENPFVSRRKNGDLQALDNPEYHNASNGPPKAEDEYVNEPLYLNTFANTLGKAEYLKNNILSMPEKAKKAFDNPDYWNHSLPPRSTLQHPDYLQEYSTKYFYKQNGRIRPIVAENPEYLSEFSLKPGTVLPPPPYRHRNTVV
# [9] = biological target: Receptor tyrosine-protein kinase erbB-4 (Homo sapiens) (UniProt Q15303); details: at 1 µM
# [10] = biological target: Tyrosine-protein kinase Fer (Homo sapiens) (UniProt P16591); details: at 0.1 µM
# Sequence of Tyrosine-protein kinase Fer (Homo sapiens) (P16591 whole entry, looked up): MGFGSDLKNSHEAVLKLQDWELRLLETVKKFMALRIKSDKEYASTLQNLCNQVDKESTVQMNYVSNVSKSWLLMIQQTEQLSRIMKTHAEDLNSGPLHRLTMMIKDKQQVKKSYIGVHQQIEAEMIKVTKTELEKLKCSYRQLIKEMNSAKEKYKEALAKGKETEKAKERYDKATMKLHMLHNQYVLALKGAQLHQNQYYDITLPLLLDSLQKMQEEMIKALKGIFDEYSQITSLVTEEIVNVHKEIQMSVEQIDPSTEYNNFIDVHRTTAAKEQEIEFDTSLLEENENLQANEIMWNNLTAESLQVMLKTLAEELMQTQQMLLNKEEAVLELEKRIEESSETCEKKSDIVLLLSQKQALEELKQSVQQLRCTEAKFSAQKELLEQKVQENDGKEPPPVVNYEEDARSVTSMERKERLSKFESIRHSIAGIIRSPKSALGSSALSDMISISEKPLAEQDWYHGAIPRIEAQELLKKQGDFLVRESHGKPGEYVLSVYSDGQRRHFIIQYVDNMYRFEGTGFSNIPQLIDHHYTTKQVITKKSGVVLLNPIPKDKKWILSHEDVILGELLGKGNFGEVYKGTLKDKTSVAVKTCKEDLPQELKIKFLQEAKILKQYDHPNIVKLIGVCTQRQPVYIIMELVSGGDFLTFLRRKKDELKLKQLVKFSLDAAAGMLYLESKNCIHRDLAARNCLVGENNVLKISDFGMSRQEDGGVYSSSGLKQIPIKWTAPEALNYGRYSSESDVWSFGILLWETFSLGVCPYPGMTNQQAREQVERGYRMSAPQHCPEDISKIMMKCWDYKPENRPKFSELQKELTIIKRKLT
# [11] = biological target: Tyrosine-protein kinase Fer (Homo sapiens) (UniProt P16591); details: at 1 µM
# [12] = biological target: Tyrosine-protein kinase Fes/Fps (Homo sapiens) (UniProt P07332); details: at 0.1 µM
# Sequence of Tyrosine-protein kinase Fes/Fps (Homo sapiens) (P07332 whole entry): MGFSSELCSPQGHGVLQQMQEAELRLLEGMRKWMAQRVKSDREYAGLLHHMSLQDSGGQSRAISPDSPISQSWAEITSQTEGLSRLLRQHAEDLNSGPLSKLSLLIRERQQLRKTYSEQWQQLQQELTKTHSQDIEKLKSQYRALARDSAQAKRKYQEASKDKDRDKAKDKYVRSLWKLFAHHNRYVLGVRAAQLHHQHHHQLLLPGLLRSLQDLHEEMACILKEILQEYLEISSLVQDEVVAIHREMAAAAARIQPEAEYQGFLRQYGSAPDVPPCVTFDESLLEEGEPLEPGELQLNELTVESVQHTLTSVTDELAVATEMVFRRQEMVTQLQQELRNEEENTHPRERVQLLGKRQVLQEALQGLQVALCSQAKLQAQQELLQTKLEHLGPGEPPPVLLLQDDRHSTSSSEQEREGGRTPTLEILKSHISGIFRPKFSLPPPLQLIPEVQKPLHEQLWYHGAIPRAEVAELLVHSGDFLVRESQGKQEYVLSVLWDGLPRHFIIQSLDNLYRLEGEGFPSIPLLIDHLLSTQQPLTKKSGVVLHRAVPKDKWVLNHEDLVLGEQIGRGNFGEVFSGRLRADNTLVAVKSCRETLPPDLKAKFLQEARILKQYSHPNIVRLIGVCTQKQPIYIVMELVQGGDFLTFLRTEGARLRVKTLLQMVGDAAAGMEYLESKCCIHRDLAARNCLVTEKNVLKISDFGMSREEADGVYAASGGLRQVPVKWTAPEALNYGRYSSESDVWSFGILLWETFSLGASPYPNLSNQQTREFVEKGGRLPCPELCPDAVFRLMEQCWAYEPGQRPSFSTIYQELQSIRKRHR
# [13] = biological target: Tyrosine-protein kinase Fes/Fps (Homo sapiens) (UniProt P07332); details: at 1 µM
# [14] = biological target: Fibroblast growth factor receptor 1 (Homo sapiens) (UniProt P11362); details: at 0.1 µM
# [15] = biological target: Fibroblast growth factor receptor 1 (Homo sapiens) (UniProt P11362); details: at 1 µM
# [16] = biological target: Fibroblast growth factor receptor 2 (Homo sapiens) (UniProt P21802); details: at 0.1 µM
# Sequence of Fibroblast growth factor receptor 2 (Homo sapiens) (P21802 22-821 limits assumed): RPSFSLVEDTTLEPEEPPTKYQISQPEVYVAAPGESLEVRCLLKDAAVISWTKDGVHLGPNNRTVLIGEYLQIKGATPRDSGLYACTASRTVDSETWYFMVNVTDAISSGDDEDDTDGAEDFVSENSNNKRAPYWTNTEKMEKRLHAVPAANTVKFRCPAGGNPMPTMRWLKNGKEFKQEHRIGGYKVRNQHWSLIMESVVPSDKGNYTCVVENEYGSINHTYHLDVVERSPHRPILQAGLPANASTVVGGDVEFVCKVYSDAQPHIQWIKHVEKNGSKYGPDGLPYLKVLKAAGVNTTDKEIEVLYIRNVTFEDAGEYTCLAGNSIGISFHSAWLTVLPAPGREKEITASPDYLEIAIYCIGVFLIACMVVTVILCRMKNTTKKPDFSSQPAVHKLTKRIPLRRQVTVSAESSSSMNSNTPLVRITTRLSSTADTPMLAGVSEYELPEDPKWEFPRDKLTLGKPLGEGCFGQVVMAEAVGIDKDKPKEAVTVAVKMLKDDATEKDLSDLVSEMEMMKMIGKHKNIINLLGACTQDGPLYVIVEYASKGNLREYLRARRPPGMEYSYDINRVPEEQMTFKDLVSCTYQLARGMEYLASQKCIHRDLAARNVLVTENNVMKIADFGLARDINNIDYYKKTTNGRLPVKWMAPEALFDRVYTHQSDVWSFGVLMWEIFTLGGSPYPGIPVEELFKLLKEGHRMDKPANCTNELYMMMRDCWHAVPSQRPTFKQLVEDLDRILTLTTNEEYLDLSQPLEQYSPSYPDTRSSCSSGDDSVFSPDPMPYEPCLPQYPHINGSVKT
# [17] = biological target: Fibroblast growth factor receptor 2 (Homo sapiens) (UniProt P21802); details: at 1 µM
# [18] = biological target: Fibroblast growth factor receptor 3 (Homo sapiens) (UniProt P22607); details: at 0.1 µM
# Sequence of Fibroblast growth factor receptor 3 (Homo sapiens) (P22607 23-806 limits assumed): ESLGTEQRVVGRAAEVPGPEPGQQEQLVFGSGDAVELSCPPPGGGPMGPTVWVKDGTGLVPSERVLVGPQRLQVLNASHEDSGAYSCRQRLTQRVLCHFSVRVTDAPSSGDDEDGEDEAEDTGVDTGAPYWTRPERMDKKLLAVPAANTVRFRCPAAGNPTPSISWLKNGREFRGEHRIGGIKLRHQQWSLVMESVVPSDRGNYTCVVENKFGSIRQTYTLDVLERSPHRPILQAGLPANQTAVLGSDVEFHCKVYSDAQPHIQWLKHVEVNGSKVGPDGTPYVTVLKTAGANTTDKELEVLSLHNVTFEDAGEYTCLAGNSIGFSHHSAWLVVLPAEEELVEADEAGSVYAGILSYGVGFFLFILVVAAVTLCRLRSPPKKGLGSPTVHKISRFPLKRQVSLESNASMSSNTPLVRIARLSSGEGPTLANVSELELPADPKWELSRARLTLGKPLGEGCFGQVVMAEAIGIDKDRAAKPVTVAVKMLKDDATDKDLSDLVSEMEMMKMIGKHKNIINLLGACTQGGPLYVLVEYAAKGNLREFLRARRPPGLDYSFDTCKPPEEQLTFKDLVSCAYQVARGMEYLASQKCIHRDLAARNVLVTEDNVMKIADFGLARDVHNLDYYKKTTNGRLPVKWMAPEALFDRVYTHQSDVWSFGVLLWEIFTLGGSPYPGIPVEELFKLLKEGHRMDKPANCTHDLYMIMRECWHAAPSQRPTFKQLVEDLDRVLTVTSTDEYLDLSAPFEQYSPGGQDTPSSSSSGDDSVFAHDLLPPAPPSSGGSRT
# [19] = biological target: Fibroblast growth factor receptor 3 (Homo sapiens) (UniProt P22607); details: at 1 µM
# [20] = biological target: Fibroblast growth factor receptor 4 (Homo sapiens) (UniProt P22455); details: at 0.1 µM;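 also: values are mean percent inhibition of FGFR4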
SMILES,inhibition [1] [%],inhibition [2] [%],inhibition [3] [%],inhibition [4] [%],inhibition [5] [%],inhibition [6] [%],inhibition [7] [%],inhibition [8] [%],inhibition [9] [%],inhibition [10] [%],inhibition [11] [%],inhibition [12] [%],inhibition [13] [%],inhibition [14] [%],inhibition [15] [%],inhibition [16] [%],inhibition [17] [%],inhibition [18] [%],inhibition [19] [%],inhibition [20] [%]
ON=C1CCc2cc(-c3nc(C4CCNCC4)[nH]c3-c3ccncc3)ccc21,-8.09,2.51,-3.73,-0.77,1.02,-0.06,-5.12,5.23,10.6,-0.49,0.21,0.52,0.86,-5.96,-0.14,-1.99,5.39,3.1,2.75,
COc1cc2ncn(-c3cc(OCc4ccccc4S(C)(=O)=O)c(C#N)s3)c2cc1OC,36,5.99,4.4,4.74,17.1,0.83,-1.42,8.79,8.72,6.67,10.3,2.71,3.13,12.1,19.3,8.86,31.6,9.71,24.1,2
C[C@@H](Oc1cc(-n2cnc3ccc(OC[C@@H](O)CO)cc32)sc1C(N)=O)c1ccccc1Cl,-2.42,-1.05,-0.83,-3.41,-0.4,0,0.61,-3.03,-1.55,-1.75,4.95,-0.94,0.05,-7.07,0.72,-1.37,8.23,0.92,6.57,-1.57
O=C(Nc1ccc(Oc2ccc3[nH]c(NC(=O)c4ccco4)nc3c2)cc1)Nc1cc(C(F)(F)F)ccc1F,78.3,2.25,24.2,8.82,63.8,-0.1,-0.1,-1.74,-5.16,3.08,5.37,0.02,0.11,-3.4,9.84,-3.04,33.2,-0.92,7.51,-1.82
COc1cc(/C=N/Nc2ncnc3c2cnn3C(C)C)ccc1O,30.4,2.7,4.2,3.42,21.4,1.13,3.23,3.96,6.31,2.02,7.03,1.26,5.37,-0.65,2.77,1.99,7.97,1.62,7.76,-8.41
COc1cc2ncnc(Nc3ccc4c(cnn4Cc4ccccc4)c3)c2cc1OC,7.52,2.93,4.39,1.36,2.63,32.4,83,83.7,94,0.84,7.92,2.06,2,-0.45,3.82,3.33,7.69,3.3,3.13,-0.15
Nc1nccc(-c2c(-c3ccc(F)cc3)ncn2CCCN2CCOCC2)n1,7.41,5.73,3.41,2.19,3.04,4.07,6.08,12.4,31.7,2.69,5.14,3.13,2.03,1.48,1.16,2.81,5.14,4.29,2.08,
